# Measurements reported in article PMC4336329 (PLoS ONE, 2015).
# In all, about 310,000 compounds went through this assay and about 2,200 (0.71%) showed an effect of 50% or more. Effects have a minus sign here. The entries come from a sample that favours strong results as a whole.
# Target: human ether-à-go-go-related gene (hERG) potassium channel (human, UniProt Q12809)
# Experiment: primary screen, population patch clamp on CHO cells stably expressing hERG; higher = less effect of the substance
# Chain of human ether-à-go-go-related gene (hERG) potassium channel (Q12809 whole entry, looked up): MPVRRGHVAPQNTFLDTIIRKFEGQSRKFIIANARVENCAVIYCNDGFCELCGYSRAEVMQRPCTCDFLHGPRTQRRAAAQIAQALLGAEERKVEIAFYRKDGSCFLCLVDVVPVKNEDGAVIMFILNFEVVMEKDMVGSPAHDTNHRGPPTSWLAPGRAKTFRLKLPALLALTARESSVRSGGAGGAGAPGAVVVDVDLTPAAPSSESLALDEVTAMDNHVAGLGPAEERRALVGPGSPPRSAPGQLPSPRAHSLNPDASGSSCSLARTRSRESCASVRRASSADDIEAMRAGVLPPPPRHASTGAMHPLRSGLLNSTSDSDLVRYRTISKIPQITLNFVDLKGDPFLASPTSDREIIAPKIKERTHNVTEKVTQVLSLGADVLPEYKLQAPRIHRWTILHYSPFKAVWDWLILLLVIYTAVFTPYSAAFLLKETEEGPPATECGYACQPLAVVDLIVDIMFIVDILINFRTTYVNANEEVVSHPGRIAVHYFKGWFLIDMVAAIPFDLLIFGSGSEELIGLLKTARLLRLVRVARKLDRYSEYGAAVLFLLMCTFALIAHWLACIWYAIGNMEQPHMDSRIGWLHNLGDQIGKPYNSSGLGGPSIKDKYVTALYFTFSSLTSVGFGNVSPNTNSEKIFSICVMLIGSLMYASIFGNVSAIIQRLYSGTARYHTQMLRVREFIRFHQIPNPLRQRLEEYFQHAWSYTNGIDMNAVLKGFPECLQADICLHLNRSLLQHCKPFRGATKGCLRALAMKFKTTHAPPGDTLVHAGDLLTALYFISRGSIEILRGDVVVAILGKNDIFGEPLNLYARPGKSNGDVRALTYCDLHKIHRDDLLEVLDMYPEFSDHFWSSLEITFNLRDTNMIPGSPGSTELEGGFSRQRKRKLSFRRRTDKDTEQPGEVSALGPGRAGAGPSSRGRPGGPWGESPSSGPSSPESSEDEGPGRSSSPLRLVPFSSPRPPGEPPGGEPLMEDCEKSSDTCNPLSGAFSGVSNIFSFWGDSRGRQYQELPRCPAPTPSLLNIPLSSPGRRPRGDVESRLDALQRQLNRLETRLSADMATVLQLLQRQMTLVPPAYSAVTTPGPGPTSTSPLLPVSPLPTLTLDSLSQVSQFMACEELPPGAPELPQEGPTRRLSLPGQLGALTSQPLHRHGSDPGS
row,Compound,"hERG current change (%, negative = inhibition) at 1uM [%]"
1,O=C(CN1CCN(Cc2ccc3c(c2)OCO3)CC1)NCC(F)(F)F,11.2
2,COc1ccc(S(=O)(=O)Nc2ccc(Cc3ccncc3)cc2)cc1C,0.33
3,Cc1[nH]n(-c2ccccc2)c(=O)c1C=Nc1ccc(S(=O)(=O)Nc2nccs2)cc1,12.2
4,COc1ccc(C(=O)N/N=C/c2ccc(OC)c(CN3CCN(c4ccc(F)cc4)CC3)c2)cc1,-83.5
5,CC1(c2nnc(-c3cccc(Cl)c3)o2)CC(c2cccc([N+](=O)[O-])c2)=NO1 (stereo not shown),16.3
6,CCCCn1c(CCCNC(=O)CC)nc2ccccc21,-3.85
7,CCOC(=O)C1CCN(C2CCN(C(=O)c3oc4c(F)cccc4c3C)CC2)CC1,-67
8,O=C(NCc1ccco1)c1cc2n(n1)C(C(F)(F)F)CC(c1ccc(F)cc1)N2 (stereo not shown),-4.18
9,Cc1ccccc1CN1CCC(n2nccc2NC(=O)c2cccnc2)CC1,4.68
10,CCN(CC)CCn1nc2c3c(cccc3c1=O)-c1ccccc1-2,-50
11,OCC1(Cc2cccc(F)c2)CCN(Cc2cccc3nccnc23)CC1,-19.8
12,Cc1cccc(NC(=O)Nc2c(C)n(C)n(-c3ccccc3)c2=O)c1,9.37
13,Cc1ccc(-n2c(-c3ccccc3)c[n+]3c2CCC3)cc1.[Br-],-2.23
14,COc1ccc(NC(=O)CN2CCN(S(=O)(=O)c3ccc(Cl)cc3)CC2)cc1,-64.1
15,Cl.O=C(CN1CCN(C2CCCCC2)CC1)Nc1cccc2ccccc12,4.28
16,COc1ccc(C(=O)CN2C(=O)NC(C)(c3ccccc3)C2=O)cc1OC (stereo not shown),3.32
17,Cc1cccc(-n2c(SCC(=O)NC3CCCC3)nnc2-c2ccoc2C)c1,-68.6
18,Cc1cccc(OCC(O)Cn2c(=N)n(Cc3ccccc3)c3ccccc32)c1.Cl (stereo not shown),-16.4
19,C[C@@H](C(=O)Nc1ccc2ccccc2c1)[C@@H]1C[C@@]1(C)[C@@H](NC(=O)OCc1ccccc1)c1ccccc1,14.3
20,CC(C)n1cnc2c(N(C)c3ccccc3)nc(N(CCN(C)C)Cc3ccccc3)nc21,-58.5
21,CC(C)Cc1ccc(C(C)C(N)=NCCc2ccccc2)cc1.Cl (stereo not shown),-16
22,COc1ccccc1-c1csc(NC(=O)c2ccc(N3C(=O)CCC3=O)cc2)n1,5.85
23,CCOC(=O)C1(CC2CC2)CCN(Cc2cnc(N(C)C)s2)CC1,3.01
24,CCCN1CCN(c2ccc([N+](=O)[O-])cc2C#N)CC1,-57.8
25,COc1ccc(C2OC(=O)CC2C(=O)N2CCN(c3cc(Cl)ccc3C)CC2)cc1OC (stereo not shown),7.68
26,CCOC(=O)CNC(=O)/C(=C\c1ccc(F)cc1)NC(=O)c1ccccc1,-11.7
27,COc1ccc(CN2C3CCCC2CC(NC(=O)/C=C/c2ccccc2)C3)cc1 (stereo not shown),-84.2
28,OCC1(Cc2ccc(F)cc2)CCCN(CCc2ccccc2)C1 (stereo not shown),-0.0287

row,Compound,"hERG current change (%, negative = inhibition) at 1uM [%]"
1,CCOC(=O)c1ccccc1NC(=O)[C@@H]1CCCN1C(=O)OC(C)(C)C,3.14
2,O=C(NCCCCCCNC(=O)NCc1ccco1)NCc1ccco1,6.09
3,Cc1cccc(C)c1OCC(O)CN1CCN(c2ccccn2)CC1 (stereo not shown),-1.11
4,OCCC1CN(Cc2cccn2-c2cccnc2)CCN1Cc1ccc(F)cc1 (stereo not shown),-21.4
5,C=CCNc1cnn(-c2ccc(C)cc2)c(=O)c1Sc1ccc(C)cc1,13.8
6,CCCCc1c(O)nc2sccn2c1=O,5.53
7,O=C(CSc1nnc(-c2cccnc2)n1Cc1ccco1)c1ccc(Cl)cc1,-21.1
8,CN1CCN(C(=O)C2CCC(=O)N(Cc3cccc(C(F)(F)F)c3)C2)CC1 (stereo not shown),6.99
9,O=C(CN(C(=O)C1COc2ccccc2O1)c1ccccc1)NCC1CCCO1 (stereo not shown),-9.34
10,CN1CCN(CC(=O)Nc2c(C(=O)C3CC3)oc3ccccc23)CC1,-16.9
11,CC1=CCC(C(=O)O)C(C(=O)Nc2cccnc2)C1 (stereo not shown),5.97
12,CCC[C@H](CN[C@@H](CNC)[C@H](C)CC)NCCc1cc(C(F)(F)F)cc(C(F)(F)F)c1,0.0872
13,COc1ccc(CN2CCC(n3nccc3NC(=O)CCOc3ccccc3)CC2)cc1C,-16.2
14,CC(C)N(C)CCOC(=O)/C=C/c1ccccc1.Cl,12
15,CCOc1ccc(CN2CCN(Cc3ccc(C)o3)CC2CCO)cc1 (stereo not shown),-87.8
16,CN1CCN(C(=O)c2cnn(-c3ccccc3)c2NC(=O)c2ccc(Br)cc2)CC1,-88.5
17,OC1CCN(C(c2ccc3ncccc3c2)c2nnnn2C2CCCCC2)CC1 (stereo not shown),-5.3
18,Cc1cccc(NC(=O)c2cc3c(=O)n4ccccc4nc3n(CC(C)C)c2=N)c1,-52.2
19,CN(C)c1ccc(/C=C(\NC(=O)c2ccccc2)C(=O)NCc2ccncc2)cc1,4.78
20,CCOc1ccc(C2=CSC3=NCCN23)cc1Cl,10.2
21,CC1(c2ccc3ccccc3c2)NC(=O)N(CC(=O)Nc2ncccc2O)C1=O (stereo not shown),14.4
22,N=c1c(C(=O)NCCc2ccccc2)cc2c(=O)n3ccccc3nc2n1CC1CCCO1 (stereo not shown),-93.8
23,Cc1ccc(NC(=O)N(Cc2nc3ccccc3c(=O)[nH]2)Cc2cccs2)cc1,5.74
24,CSc1nnc(-c2ccc(O)cc2)n1C,-1.62
25,Cc1ccc(Nc2nc(N)nc(CN3CCN(C)CC3)n2)cc1,4.62
26,CCCCCCCN1C2=NCCCN2c2ccccc21.Cl,-21.6
27,Cc1ccc(NS(=O)(=O)c2ccccc2Cl)c2c1CC(C)(C)O2,6.77
